# Reference: PubChem BioAssay AID434973 (Sanford-Burnham Center for Chemical Genomics, 2010)
# Screen size: about 330,000 compounds; about 4,900 (1.5%) were called active.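 How the source made its calls: active means inhibition above about 50% at the single test dose (limit read from the data); inactive means the rest.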 Shown is part of a subset that was picked to be rich in actives.
# Target: Sentrin-specific protease 7 (Homo sapiens) (UniProt Q9BQF6)
# Experiment: blockers of human SENP7 peptidase activity – biochemical, luminescence, uHTS, primary screen (AID 434973);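 further: plate controls were DMSO with enzyme for no effect and no enzyme buffer wells for full effect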
# Details: recombinant SENP7, Z-RLRGG-aminoluciferin luminescence, 40 min; at 5 µM; active compounds read high
row,Compound,inhibition
1,CCCCSCCCNC(=O)C1CCC(CNS(=O)(=O)c2ccc(NC(C)=O)cc2)CC1 (configuration not stated),-1.73% (inactive)
2,Cc1ccc(-n2nc3ccc(NC(=O)/C=C/c4ccco4)cc3n2)cc1C,-3.4% (inactive)
3,COc1ccc(C(=O)/C=C/Nc2ccccn2)cc1,99.2% (active)
4,Cc1ccc2nc(N3CCN(C(=O)c4ccco4)CC3)sc2c1,-7.97% (inactive)
5,C=C(Cl)COC(=O)C1C2C=CC(C2)C1C(=O)O (configuration not stated),-1.65% (inactive)
6,NC(=O)c1ccccc1N=Cc1ccc2ccccc2c1,66.6% (active)
7,COc1ccc(C2/C(=C(/O)c3ccc(OC(C)C)cc3)C(=O)C(=O)N2CCCN2CCOCC2)cc1 (configuration not stated),-3.1% (inactive)
8,COc1ccc(-n2nnnc2SCC(=O)c2ccc(OC)c(OC)c2)cc1,3.65% (inactive)
9,O=C(COC(=O)/C=C/c1cccc(Cl)c1)NCc1cccs1,15% (inactive)
10,CCSc1nc2c(c(=O)[nH]1)C(c1cccnc1)C(C(=O)OC(C)C)=C(C)N2 (configuration not stated),11% (inactive)
11,Cc1ccc(S(=O)(=O)Nc2nc3ccccc3nc2N2CCc3ccccc3C2)cc1,86.2% (active)
12,CC(C)c1ccc(NC(=O)CCN2C(=O)c3ccc([N+](=O)[O-])cc3C2=O)cc1,-0.0494% (inactive)
13,C[C@@H](NC(=O)OC(C)(C)C)c1nnc(S(=O)(=O)Cc2ccccc2)o1,-2.96% (inactive)
14,CCCCN(C(=O)C1=NN(c2cc(C)ccc2C)C(=O)CC1)c1c(N)n(CCC)c(=O)[nH]c1=O,1.8% (inactive)
15,Cn1c(CCN2CCCCCC2)nc2cc(NC(=O)Nc3ccccc3)ccc21,10% (inactive)
16,CN(c1ccccc1)S(=O)(=O)c1ccc(Cl)c(C(=O)OCC(=O)N2CCOCC2)c1,3.02% (inactive)
17,N#Cc1ccccc1NC(=O)c1ccc2c(c1)OCO2,2.46% (inactive)
18,NCCCC[C@@H]1NC(=O)[C@H](CCC(=O)O)NC(=O)c2cc([N+](=O)[O-])cc(I)c2NCC[C@@H](C(N)=O)NC1=O,0.545% (inactive)
19,O=[N+]([O-])c1cc(C(F)(F)F)ccc1NN=C1CCCC1,5.78% (inactive)
20,COc1ccc(CCNC(=O)C(=O)NCC2OCCN2S(=O)(=O)c2ccc(OC)c(C)c2)cc1 (configuration not stated),2.59% (inactive)
21,O=C(OCC(=O)N1CCCC1)c1ccco1,-6.82% (inactive)
22,O=C(Nc1ccc(Cl)cc1)c1ccsn1,51% (active)
23,Cc1ccc2cc3cc(C(=O)N4CCCCCC4)oc3nc2c1,55.3% (active)
24,O=C(Nc1ccc(Cl)cc1)Nc1ccc(C(=O)N2CCOCC2)cc1,11.1% (inactive)
25,Cc1nc2ccccc2c(=O)n1-c1ccc(NS(=O)(=O)c2ccc(F)cc2F)cc1,-0.987% (inactive)
26,Cc1nn(C(C)(C)C)c(OC(=O)CC(C)C)c1S(=O)(=O)c1ccccc1,4.96% (inactive)
27,O=C(CC(O)(C(F)(F)F)C(F)(F)F)Nc1ccc(Cl)c(Cl)c1,2.83% (inactive)
